Assay outcomes from PubChem BioAssay.
Only some compounds are listed: those with a hit (about 32% of all), similar ones and a draw of the others.
CYP2C19 inhib: inhibitors of human CYP2C19 | CYP2C19 Supersomes, luciferin-H EGE luminescence, 30 min | inhibition, % at 5 µM | 21% of 96,000 active | AID 778;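 active = CYP2C19 inhibition above a set limit at 5 µM in the primary screen, cut at about 50% in these data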
CYP2C9 inh: inhibitors of human CYP2C9; P11712; CYP2C9 Supersomes, luciferin-H conversion, luminescence; inhibition, % at 5 µM; 20% of 96,000 active; AID 777;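 active = blocking of liver enzyme CYP2C9 beyond about 50% at 5 µM, limit read from the data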
Target sequence (P11712 whole entry, looked up): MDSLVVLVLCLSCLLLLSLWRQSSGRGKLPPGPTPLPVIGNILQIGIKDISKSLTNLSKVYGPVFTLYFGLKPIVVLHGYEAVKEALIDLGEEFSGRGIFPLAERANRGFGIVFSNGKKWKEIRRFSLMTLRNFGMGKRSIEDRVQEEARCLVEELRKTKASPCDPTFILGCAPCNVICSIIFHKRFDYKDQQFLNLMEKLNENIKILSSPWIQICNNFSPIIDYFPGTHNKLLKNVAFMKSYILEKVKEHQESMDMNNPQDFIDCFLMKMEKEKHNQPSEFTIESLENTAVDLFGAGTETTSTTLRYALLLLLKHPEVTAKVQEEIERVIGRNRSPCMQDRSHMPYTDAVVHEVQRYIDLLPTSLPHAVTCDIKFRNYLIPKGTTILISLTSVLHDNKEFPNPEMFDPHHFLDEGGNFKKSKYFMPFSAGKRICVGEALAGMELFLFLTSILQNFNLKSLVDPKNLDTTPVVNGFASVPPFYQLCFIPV
PostGolgi ctrl: inhibits growth of the yeast control strain; 5% of 98,000 active; inhibition, % at 10 µM; efflux-deficient yeast background strain, growth absorbance A615, 16 h
CYP2C9 activ: CYP2C9 (human) activation; recombinant CYP2C9, luciferin-H conversion, luminescence; active compounds read high; factor 1 = untreated enzyme, 0 = blocked; activation factor at 5 µM; 1.4% of 96,000 active; P11712;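 active = activation factor of 2 or more for CYP2C9 at a 5 µM dose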
CYP2C19 act: activators of human cytochrome P450 2C19. recombinant CYP2C19, luciferin-H EGE luminescence; active compounds read high; 0 = fully inhibited enzyme, 1 = untreated enzyme. activation factor at 5 µM. 96,000 tested, under 10 active;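 active = activation factor of at least 2 at 5 µM in the primary screen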
PostGolgi yeast: growth inhibition of a yeast mutant, post-Golgi transport screen | post-Golgi transport phenotypic cell assay | inhibition, % at 10 µM | 0.9% of 98,000 active | AID 739;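 also: yeast cells grown in 1536-well plates; yeast grown about 18 h at 30C before absorbance read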
Large screens that a line does not name were inactive. Rule as the data show it, unless noted: active = inhibition above about 30%; inactive = the rest.

CN=C(Nc1cc(C)nn1-c1ccccc1)c1ccc(F)cc1	CYP2C19 inhib 91.7
CCn1c(SCC(=O)Nc2oc(-c3ccccc3)c(-c3ccccc3)c2C#N)nnc1-c1ccco1	CYP2C19 inhib 94, CYP2C9 inh 96
CC1CCCN(C(=O)CSc2nnc3n(C4CCCC4)c(=O)c4ccccc4n23)C1 (stereo unspecified)	none
O=S(=O)(Cc1ccccc1)N1CCC(c2nc(-c3cccs3)no2)CC1	CYP2C9 inh 67.8
CCc1nnc(NC(=O)CSc2ncc(-c3ccccc3)n2C)s1	none
COC(=O)c1c(F)c(F)c(NCCO)c(F)c1F	none
CSCC[C@H](NC(=O)OCc1ccccc1)C(=O)O	none
C=CCOC(=O)c1[nH]c2c(c1C)C(=O)CC(c1cc(OC)c(OC)c(OC)c1)C2 (stereo unspecified)	CYP2C19 inhib 61.4, CYP2C9 inh 87.1
O=c1c2c3c(sc2ncn1/N=C/c1ccc([N+](=O)[O-])o1)CCCC3	PostGolgi ctrl 60, PostGolgi yeast 105
N#Cc1cn(Cc2cccc(Cl)c2)c2ccccc12	CYP2C19 inhib 93, CYP2C9 inh 93
COc1cccc(C2CC(=O)Nc3c2c(=O)n(C)c(=O)n3C)c1OC (stereo unspecified)	none
CC(CCc1ccco1)NC(=O)Cn1nc(Cc2ccncc2)c2ccccc2c1=O (stereo unspecified)	CYP2C19 inhib 84.5, CYP2C9 inh 86.2
Cc1ccc(-c2nc3ncccc3o2)cc1NC(=O)c1sc2ccccc2c1Cl	none
Cc1nc2ccc(F)cc2cc1C(=O)NC(C)C	none
COc1ccc(-c2cc(C(=O)NCc3ccccc3)no2)cc1OC	none
COc1ccc(C(=O)NCC(C)(C)SCc2c(C)cc(C)cc2C)cc1	none
COc1cc(C(=O)N2CCC(O)(c3ccccc3)CC2)cc(OC)c1OC	CYP2C19 inhib 66, CYP2C9 inh 79
O=C(NNC(=O)c1cc(-c2ccc(Cl)c(Cl)c2)nc2ccccc12)Nc1ccccc1	none
NC(=O)c1ccccc1NS(=O)(=O)c1ccc2c(c1)OCCO2	CYP2C19 inhib 76
N#Cc1cc2c(nc1SCC(=O)N1CCOCC1)CCCCC2	none
CN(C)C(CNC(=O)c1cccnc1Sc1ccccc1)c1ccco1 (stereo unspecified)	none
O=C1CC(c2ccccc2)CC(O)=C1C=NCCN1CCN(C(=S)Nc2cccc(Cl)c2)CC1 (stereo unspecified)	CYP2C19 inhib 72
Cc1ccc(S(=O)(=O)N2CCOCC2)cc1C(=O)Nc1nc(-c2cccnc2)cs1	none
N#CC(C#N)=c1ccc2c(c1)N1C3=C(CCCC3)CC3CCCCC31N=2 (stereo unspecified)	CYP2C19 inhib 90, CYP2C9 inh 98, PostGolgi ctrl 50, PostGolgi yeast 44
COc1ccccc1CNc1nc2nc(C)c(Cl)c(=O)n2[nH]1	CYP2C9 inh 61.1
CO/N=C(\c1nonc1N)N1CCN(c2ccc([N+](=O)[O-])cc2Cl)CC1	PostGolgi ctrl 32.3
Cc1cc2cc(CN(CC3CCCO3)C(=O)c3cnccn3)c(=O)[nH]c2cc1C (stereo unspecified)	none
CCC(C)(C)n1nnnc1C(c1cccc(C#N)c1)N1CCN(c2cc(C)ccc2C)CC1 (stereo unspecified)	CYP2C19 inhib 52, CYP2C9 inh 70 (no result: PostGolgi ctrl, PostGolgi yeast)
N/C(=N\OC(=O)c1ccc(Cl)cc1)c1nonc1N	none
CCOc1ccc(CCNC(=O)C2CCCN(c3nn4c(=O)cc(C)nc4s3)C2)cc1 (stereo unspecified)	CYP2C9 inh 63
CCC(C(=O)Nc1nnc(-c2ccco2)s1)c1ccccc1 (stereo unspecified)	CYP2C9 inh 55
CCOc1ccc(NC(=O)Nc2ccc3nccnc3c2)cc1	none
CCc1cc(OCCN2C(=O)NC(C)(C)C2=O)ccc1Cl	CYP2C19 inhib 74
COc1ccccc1NC(=O)c1ccc(NC(=O)CSc2nnnn2C)cc1	none
O=C(NCc1cccs1)C(Cc1ccccc1)n1cccc1 (stereo unspecified)	CYP2C19 inhib 64, CYP2C9 inh 57
CC(C)SCc1nc2ccccc2[nH]1	none
O=C(CNC(=O)c1ccco1)NCC(=O)OCc1cccc(C(=O)Oc2ccccc2)c1	none
N#CC1=C(N)N(c2ccccc2)C(c2cccc([N+](=O)[O-])c2)C1(C#N)C#N (stereo unspecified)	CYP2C9 inh 53
C=CCNc1sc(C(=O)c2ccccc2)c(N)c1C#N	none
O=C(NCc1ccncc1)c1ccc(Br)cc1	CYP2C19 inhib 51
COc1ccc(-n2nnnc2SCC(=O)Nc2ccc3c(c2)OCCO3)cc1OC	none
O=C(COC(=O)c1ccccn1)c1ccc(Br)cc1	CYP2C19 inhib 57
COc1ccc(CNc2ccccc2SC)cc1OC	CYP2C19 inhib 83.4
Cc1ccc(S(=O)(=O)NCC(=O)N2CCCCC2)cc1	none
